Reference: publication PMC11024108

The substances below were run against Stress-70 protein, mitochondrial (UniProt P38646) (assay: cross-link between two proteins; cross-linking mass spectrometry).

V-type proton ATPase subunit D, P57746, sequence (P57746 whole entry): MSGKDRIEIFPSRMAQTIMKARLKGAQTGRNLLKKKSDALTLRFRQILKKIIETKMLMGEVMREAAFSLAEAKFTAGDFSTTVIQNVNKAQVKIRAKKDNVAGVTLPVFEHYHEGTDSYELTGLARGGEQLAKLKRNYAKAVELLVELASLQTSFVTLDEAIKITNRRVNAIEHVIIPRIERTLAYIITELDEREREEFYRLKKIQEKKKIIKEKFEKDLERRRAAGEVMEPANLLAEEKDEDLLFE

Listed as a hit, yes:
Mitochondrial import inner membrane translocase subunit TIM44, O43615
Electron transfer flavoprotein subunit beta, P38117
Pyrroline-5-carboxylate reductase 1, mitochondrial, P32322

The substances below were run against V-type proton ATPase 116 kDa subunit a 1 (UniProt Q9Z1G4) in the same assay as above.
V-type proton ATPase 116 kDa subunit a 1, sequence (Q9Z1G4 whole entry): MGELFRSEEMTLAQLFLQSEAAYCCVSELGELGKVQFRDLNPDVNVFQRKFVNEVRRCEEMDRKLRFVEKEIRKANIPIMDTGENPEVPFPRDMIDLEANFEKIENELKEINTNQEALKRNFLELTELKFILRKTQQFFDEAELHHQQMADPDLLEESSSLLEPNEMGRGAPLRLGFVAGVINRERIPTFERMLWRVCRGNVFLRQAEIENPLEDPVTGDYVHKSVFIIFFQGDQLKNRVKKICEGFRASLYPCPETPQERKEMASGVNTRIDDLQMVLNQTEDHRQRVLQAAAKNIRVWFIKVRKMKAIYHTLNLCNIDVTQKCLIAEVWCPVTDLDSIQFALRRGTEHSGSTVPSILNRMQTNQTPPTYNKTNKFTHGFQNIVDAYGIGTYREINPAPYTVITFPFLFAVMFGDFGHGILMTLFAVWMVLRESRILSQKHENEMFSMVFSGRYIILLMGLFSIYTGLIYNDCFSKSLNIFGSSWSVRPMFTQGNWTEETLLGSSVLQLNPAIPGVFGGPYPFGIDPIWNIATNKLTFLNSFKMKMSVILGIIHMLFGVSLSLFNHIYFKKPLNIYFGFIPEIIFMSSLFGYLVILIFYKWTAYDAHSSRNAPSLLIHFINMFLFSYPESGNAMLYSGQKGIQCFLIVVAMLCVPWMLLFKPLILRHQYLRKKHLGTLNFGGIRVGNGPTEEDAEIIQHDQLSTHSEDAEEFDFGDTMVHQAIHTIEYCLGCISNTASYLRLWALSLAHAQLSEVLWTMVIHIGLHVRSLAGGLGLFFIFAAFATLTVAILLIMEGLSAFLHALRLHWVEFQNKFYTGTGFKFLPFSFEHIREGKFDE

Listed as a hit, yes:
V-type proton ATPase subunit H, Q8BVE3
V-type proton ATPase subunit S1, Q9R1Q9
Vesicle-associated membrane protein 1, Q62442

What follows are substances tested against V-type proton ATPase subunit B, brain isoform (UniProt P62814) in the same assay as above.
V-type proton ATPase subunit B, brain isoform, sequence (P62814 whole entry, canonical isoform): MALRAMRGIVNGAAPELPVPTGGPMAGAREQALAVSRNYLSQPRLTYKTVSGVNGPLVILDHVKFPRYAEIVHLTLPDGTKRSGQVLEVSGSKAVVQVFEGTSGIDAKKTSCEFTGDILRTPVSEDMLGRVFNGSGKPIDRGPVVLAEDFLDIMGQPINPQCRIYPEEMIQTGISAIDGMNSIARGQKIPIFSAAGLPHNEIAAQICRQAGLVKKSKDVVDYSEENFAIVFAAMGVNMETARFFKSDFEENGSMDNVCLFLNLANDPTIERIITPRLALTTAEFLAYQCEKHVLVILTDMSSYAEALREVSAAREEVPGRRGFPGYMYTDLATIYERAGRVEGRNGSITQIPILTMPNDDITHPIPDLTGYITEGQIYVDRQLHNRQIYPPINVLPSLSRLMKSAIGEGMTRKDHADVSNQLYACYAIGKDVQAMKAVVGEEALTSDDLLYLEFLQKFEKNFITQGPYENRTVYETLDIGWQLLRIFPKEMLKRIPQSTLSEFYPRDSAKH

Listed as a hit, yes:
V-type proton ATPase subunit E 1, P50518
V-type proton ATPase subunit D, P57746
V-type proton ATPase catalytic subunit A, P50516
